TEAD-YAP inh = TEAD-YAP interaction inhibition. HEK-TIYL cells, TEAD-Gal4/YAP UAS-luciferase luminescence. inhibition, % at 9.12 µM. 1.4% of 640,000 active. AID 1259422; in the data active means inhibition above about 32%;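 further: 0% = median of test compound wells and 100% = reference inhibitor wells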
MITF inh = inhibitors of human MITF. O75030. AlphaScreen MITF homodimerization, bead proximity signal. inhibition, % at 2.6 µM. 0.91% of 650,000 active; in the data active means inhibition above about 50%;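 further: 0% = vehicle wells with protein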
GPR151 ag = activators of human GPR151; AID 1508602; Q8TDV0; PathHunter beta-arrestin GPR151 cells, luminescence; 1% of 650,000 active; activation, % at 11.2 µM; in the data active means activation above about 4.9%;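 further: 0% = median of compound wells and 100% = cells with positive control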
FBW7 activator = activators of human E3 ligase FBW7. Q969H0. AlphaScreen FBW7–phospho-cyclin E peptide binding, activator screen. normalized activity (activation), % at 26.1 µM. 0.13% of 650,000 active. AID 1259310; in the data active means normalized activity above about 1.9%;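 further: purified mutant Fbw7 with reduced substrate affinity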
Target sequence (Q969H0 whole entry, looked up): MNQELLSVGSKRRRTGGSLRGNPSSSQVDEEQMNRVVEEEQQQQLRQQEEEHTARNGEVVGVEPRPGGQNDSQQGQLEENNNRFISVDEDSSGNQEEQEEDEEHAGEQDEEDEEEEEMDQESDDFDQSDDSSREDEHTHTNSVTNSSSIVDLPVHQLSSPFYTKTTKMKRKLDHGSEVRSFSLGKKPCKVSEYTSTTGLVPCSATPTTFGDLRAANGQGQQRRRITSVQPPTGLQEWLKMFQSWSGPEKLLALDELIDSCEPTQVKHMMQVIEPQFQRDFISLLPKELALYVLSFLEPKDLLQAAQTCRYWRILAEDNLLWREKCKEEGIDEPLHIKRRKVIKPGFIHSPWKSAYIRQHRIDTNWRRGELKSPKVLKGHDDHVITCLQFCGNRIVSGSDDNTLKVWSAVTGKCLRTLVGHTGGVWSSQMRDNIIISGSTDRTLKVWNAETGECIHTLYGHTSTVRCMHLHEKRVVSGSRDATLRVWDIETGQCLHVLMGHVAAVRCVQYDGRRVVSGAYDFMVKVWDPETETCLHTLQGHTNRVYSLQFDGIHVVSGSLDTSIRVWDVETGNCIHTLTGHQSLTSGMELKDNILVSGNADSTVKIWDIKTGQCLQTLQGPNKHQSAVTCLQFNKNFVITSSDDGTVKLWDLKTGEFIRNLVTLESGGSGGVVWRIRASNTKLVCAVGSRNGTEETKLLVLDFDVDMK
* hit, by the source's call. Rows were chosen to be rich in hits. Some 3.4% of all compounds tested hit in one or more screens of this group.

SMILES	TEAD-YAP inh	MITF inh	GPR151 ag	FBW7 activator
COc1ccc(OC)c(/C=N/N=C2\NC(=O)C(C)S2)c1 (stereo not drawn)	-7	8	0	0
O=C(Cc1cccc2ccccc12)N/N=C\c1ccc(O)cc1O	2	0	0	0
Nc1ccc(-c2nc3cc4ccccc4cc3[nH]2)cc1	35*	-1	0	0
CC(=O)O/N=C(\C)c1c(OC(C)=O)ccc2c(C)cc(=O)oc12	3	8	1	0
OCc1ccccc1-c1cnn2c(N3CCC[C@H]3CO)ccnc12	-17	-21	0	-1
Oc1c(C(c2cccnc2)N2CCCCC2)ccc2cccnc12 (stereo not drawn)	14	92*	0	0
O=C1CCC(=O)N1CC(O)Cn1c2ccccc2c2ccccc21 (stereo not drawn)	5	-3	0	0
Cc1ccccc1NC(=O)Cn1c(=O)oc2cc(S(=O)(=O)N3CCCC3)ccc21	8	3	0	0
COc1cc(OC)c(OC)cc1/C=C/C(=O)c1cc2cccc(OC)c2oc1=O	11	5	0	0
Cc1ccc2ccc(C(Nc3ccccn3)c3ccc([N+](=O)[O-])cc3)c(O)c2n1 (stereo not drawn)	28	13	-1	-1
COc1ccc(Nc2nc(NCc3ccccc3)c3ccccc3n2)cc1	44*	3	0	0
O=C(N/N=C/c1ccc(O)cc1O)c1nc(-c2ccccc2)n(-c2ccccc2)n1	13	-3	0	0
CCn1c2ccccc2c2cnc(N=CN(C)C)c(C#N)c21	42*	6	0	0
Cc1cc(OS(=O)(=O)c2ccc(F)cc2)c(C)cc1CN1CCOCC1	9	-5	-1	0
OC1CCC(Nc2nc(NC3CCN(Cc4ccccc4)CC3)c3ncn(-c4ccccc4)c3n2)CC1 (stereo not drawn)	42*	-2	0	0
COc1ccc(C)c2sc(N3CCOCC3)nc12	2	8	0	0
O=C(NCCNC(=O)c1ccn[nH]1)c1ccn[nH]1	5	2	-1	0
Cc1ncn(-c2ccc(Nc3ncc(C)c(Nc4ccccc4C(N)=O)n3)cc2)n1	88*	7	0	1
C=CCn1c(C)cc(C2=NNC(=Nc3ccccc3)SC2)c1C	-43	18	0	1
COc1cc(C(=O)Nc2nnc(Cc3ccccc3)s2)cc(OC)c1OC	3	0	-1	0
O=C(Nc1ccc(F)cc1)/C(=C\c1ccc2c(c1)OCO2)NC(=O)c1ccccc1Br	0	-9	2	0
COc1ccccc1N=C1SCCN1C(=O)c1ccc([N+](=O)[O-])o1	4	3	-1	2.2*
O=S(=O)(c1ccc(NC(=S)N/N=C/c2ccc(O)c(O)c2)cc1)N1CCOCC1	10	-15	0	0
CCc1ccc(C2=CC(c3cccc(OC)c3OC)n3ncnc3N2)cc1 (stereo not drawn)	-6	2	2	0
C=C(C)CN(CC)Cc1nc(NCCCOC)c2cc(C)ccc2n1	7	-4	-1	0
SMILES	TEAD-YAP inh	MITF inh	GPR151 ag	FBW7 activator
Cc1ccccc1-c1nc(CSCC(=O)N2CCCC2)c(C)o1	56*	-9	-1	0
C=CCn1c(-c2ccccc2)cnc1SCC(=O)Nc1ccccc1	23	15	0	-1
COc1cccc(/C=N/NC(=O)c2nnn(-c3nonc3N)c2C)c1O	75*	5	1	0
COc1cccc(OC)c1CN1CCc2nnc(C(C)NC(=O)C3CCOCC3)n2CC1 (stereo not drawn)	-13	3	0	0
CC(C)(C)c1ccc(C(=O)O/N=C(\N)c2ccccc2)cc1	86*	-1	0	0
COc1ccc(C2NC(C(=O)O)C3C(=O)N(c4ccc(F)cc4)C(=O)C23)c(OC)c1 (stereo not drawn)	4	-5	1	0
CC(C)NC(=O)CC(=O)N/N=C\c1cccc(Cl)c1Cl	3	-8	0	0
CCOc1ccc(Nc2nc(-c3c(C)nc4sccn34)cs2)cc1	61*	10	-1	0
Cn1c(=O)oc2cc(S(=O)(=O)N3CCc4ccccc43)ccc21	50*	9	0	0
Cc1nc(CN(C)C(=O)c2cc(COc3ccc4ncccc4c3)on2)cs1	37*	3	3	0
O=c1[nH]c(C2CC2)nc2cc(-c3cnn(-c4ccc(Cl)cc4)c3)ccc12	60*	10	0	1
CC(=O)Nc1ccc(Nc2nc(Nc3ccc4ncccc4c3)nc3c2ncn3-c2ccsc2)cc1	30	8	0	0
CCOC(=O)C(C)(N)Cc1ccc(O)c(O)c1 (stereo not drawn)	3	15	3	0
COc1cc(C=O)ccc1OCc1nnnn1-c1ccccc1	11	17	-1	2.0*
O=S1(=O)Nc2c(ccc3cccnc23)-c2ccccc21	60*	88*	4	0
COc1ccccc1NC(=O)Cn1c(C)cc(=O)c2cccc(OC)c21	37*	-10	0	0
Cn1cc(C(=O)N/N=C/c2c[nH]c3ccccc23)c2ccccc21	37*	2	0	0
C/C(CC(=O)Nc1ccc(C)cc1)=N\NC(=O)c1cccc(O)c1	35*	9	-3	0
NC(=O)c1cc2ccccc2o/c1=N\NC(=O)c1ccccc1Nc1ccccc1	9	17	-1	1
CCc1ccc2[nH]c(=O)c(CN(CCO)C(=O)Nc3ccc(F)cc3)cc2c1	-3	-7	1	0
CC(=O)N(C1=C(NCCO)C(=O)c2ccccc2C1=O)c1cccc(Br)c1	86*	0	-4	0
COc1ccc(C(=O)C(C)Sc2nc(C)cc(=O)[nH]2)cc1 (stereo not drawn)	-3	-11	-2	1
O=c1cc(-c2ccc(O)c(O)c2)oc2cc(O)c(C3OC(CO)C(O)C(O)C3O)c(O)c12 (stereo not drawn)	3	74*	-1	0
O=C(N/N=C/c1cc(Br)cc(Br)c1O)c1cccnc1	33*	34	-2	0
COc1cc(S(=O)(=O)N(Cc2ccccc2F)C2CCCC2)ccc1-n1cnnn1	67*	-5	1	0
CCN(c1ccc(OC)cc1)c1ncnc2nc[nH]c12	37*	6	-1	1
CCOc1ccc(-c2nc(-c3ccc([N+](=O)[O-])cc3)no2)cc1OCC	-8	-9	-1	0
O=C1CN(C(=O)COC(=O)c2cc(-c3cccs3)nc3ccccc23)c2ccccc2N1	7	55*	-1	0
c1ccc2[nH]c(CNc3nc(Nc4ccncc4)nc4c3ncn4-c3ccsc3)nc2c1	85*	5	-3	0
CC(C)(C)P(=NC(=S)NNCCO)(N1CCCCCC1)N1CCCCCC1	78*	-6	2	0

High-throughput results from PubChem.
